Reference: article PMC6792352, “Limited Chemical Structural Diversity Found to Modulate Thyroid Hormone Receptor in the Tox21 Chemical Library” (Environmental Health Perspectives, 2019)
Structures can show the parent of a compound that is named as a salt.

system: thyroid hormone receptor (endogenous TRα and TRβ); parameters: species or system GH3-TRE-Luc (rat pituitary); GH3-TRE-Luc luciferase reporter, antagonist mode against 1 nM T3, loss of signal, qHTS; settings: read-out: Average AC50 (uM) GH3-TRE-Antag, antagonist mode, 1 nM T3, no GH3 cytotoxicity hit

| Structure (SMILES) | AC50 |
| --- | --- |
| C[C@@H]1C[C@H]2[C@@H]3C[C@H](F)C4=CC(=O)C(Cl)=C[C@]4(C)[C@@]3(F)[C@@H](O)C[C@]2(C)[C@@]1(O)C(=O)CO [Halometasone hydrate] | 33.2 µM |
| CC/C=C/CCCCCCCCC1CC(=O)OC1=O (stereo not shown) [(Tetrapropenyl)succinic anhydride] | 65.5 µM |
| Cc1ccc(S(=O)(=O)NC2CCCCC2)cc1 [N-Cyclohexyl-4-methylbenzenesulfonamide] | > 90 µM |
| Oc1ccc2c(c1)OCO2 [Sesamol] | > 90 µM |
| CCCCCCCCCCC(=O)O [Undecanoic acid] | 60.2 µM |
| C[C@]12CC[C@@H]3c4ccc(O)cc4CC[C@H]3[C@@H]1CCC2=O [Estrone] | 0.0388 µM |
| C[C@H]1O[C@@H](O[C@H]2[C@@H](O)C[C@H](O[C@H]3[C@@H](O)C[C@H](O[C@H]4CC[C@@]5(C)[C@H](CC[C@@H]6[C@@H]5CC[C@]5(C)[C@@H](C7=CC(=O)OC7)CC[C@]65O)C4)O[C@@H]3C)O[C@@H]2C)C[C@H](O)[C@@H]1O [Digitoxin] | 40 µM |
| CC(=O)[C@H]1CC[C@H]2[C@@H]3C=CC4=CC(=O)CC[C@@]4(C)[C@@H]3CC[C@]12C [Dydrogesterone] | 9.99 µM |
| CCCC(=O)c1cc(O)c(O)cc1O [2',4',5'-Trihydroxybutyrophenone] | 52.7 µM |
| CCOC(=O)C(C)OC(=O)c1cc(Oc2ccc(C(F)(F)F)cc2Cl)ccc1[N+](=O)[O-] (stereo not shown) [Lactofen] | 81.8 µM |
| COc1ccccc1/C=C/C=O [trans-2-Methoxycinnamaldehyde] | 47.6 µM |
| N#CC(c1ccc(Cl)cc1)c1c(Cl)cc(-n2ncc(=O)[nH]c2=O)cc1Cl (stereo not shown) [Diclazuril] | 4.7 µM |
| CCCCN(CCCC)C(=O)N(CCCC)CCCC [1,1,3,3-Tetrabutylurea] | 22.2 µM |
| CCCCCC[C@@H](O)C/C=C\CCCCCCCC(=O)O [Potassium ricinoleate] | 31.8 µM |
| CCC(=O)O[C@]1(C(=O)CCl)[C@@H](C)C[C@H]2[C@@H]3C[C@H](F)C4=CC(=O)C=C[C@]4(C)[C@@]3(F)[C@@H](O)C[C@@]21C [Halobetasol propionate] | 42.4 µM |
| CCCCCCCCCC(C)C=O (stereo not shown) [2-Methylundecanal] | 40.2 µM |
| N=c1c[n+](N2CCOCC2)[n-]o1 [3-Morpholinosydnonimine hydrochloride] | 52.1 µM |
| C=CCOC(=O)/C=C\C(=O)OCC=C [Diprop-2-en-1-yl (2Z)-but-2-enedioate] | 79.2 µM |
| CC(C)(C)C(O)C(Oc1ccc(Cl)cc1)n1cncn1 (stereo not shown) [Triadimenol] | > 90 µM |

| Structure (SMILES) | AC50 |
| --- | --- |
| C#C[C@]1(O)C=C[C@H]2[C@@H]3CCC4=CC(=O)CC[C@@H]4[C@H]3CC[C@@]21CC [Gestodene] | 15.5 µM |
| CN(C)c1ccc(O)c2c1C[C@H]1C[C@H]3[C@H](N(C)C)C(O)=C(C(N)=O)C(=O)[C@@]3(O)C(O)=C1C2=O [Minocycline hydrochloride] | 44.9 µM |
| Cc1nc2ccc(CN(C)c3ccc(C(=O)N[C@@H](CCC(=O)O)C(=O)O)s3)cc2c(=O)[nH]1 [Raltitrexed] | 0.18 µM |
| CC1(C)N=C(N)N=C(N)N1c1ccc(Cl)cc1 [Cycloguanil hydrochloride] | 28.6 µM |
| O=C(Nc1ccc(/C=C/c2ccc(NC(=O)c3cc(S(=O)(=O)O)c4cccnc4c3O)cc2S(=O)(=O)O)c(S(=O)(=O)O)c1)c1cc(S(=O)(=O)O)c2cccnc2c1O [Ubistatin A] | 27.4 µM |
| COC(=O)[C@H]1[C@H]2C[C@@H]3c4[nH]c5cc(OC)ccc5c4CCN3C[C@H]2C[C@@H](OC(=O)/C=C/c2cc(OC)c(OC)c(OC)c2)[C@@H]1OC [Rescinnamine] | 21 µM |
| Cn1c(=O)c2[nH]c(Br)nc2n(C)c1=O [8-Bromotheophylline] | 24.8 µM |
| CC(C)NCC(O)COc1ccc(CCOCC2CC2)cc1 (stereo not shown) [Betaxolol] | 39.4 µM |
| C[C@@H]1C[C@H]2[C@@H]3C[C@H](F)C4=CC(=O)C=C[C@]4(C)[C@@]3(F)[C@@H](O)C[C@]2(C)[C@@]1(O)C(=O)COC(=O)C(C)(C)C [Flumethasone pivalate] | 26.2 µM |
| C[C@]12CC[C@@H]3c4ccc(O)cc4CC[C@H]3[C@@H]1CC[C@@H]2O [17beta-Estradiol] | 31.7 µM |
| CCCCC(CC)COC(=O)C(C#N)=C(c1ccccc1)c1ccccc1 (stereo not shown) [2-Ethylhexyl-2-cyano-3,3-diphenylacrylate] | 31 µM |
| Cc1ccc2nc(N)[nH]c(=O)c2c1Sc1ccncc1 [Nolatrexed dihydrochloride] | 4.76 µM |
| CCCCOC(=O)c1ccc(O)cc1 [Butylparaben] | > 50 µM |
| C#Cc1cccc(Nc2ncnc3cc(OCCOC)c(OCCOC)cc23)c1 [Erlotinib] | 21.9 µM |
| COc1ccc2c(c1)c1c3n2CCN(C)C3=NCC1 [Metralindole] | 28.1 µM |
| O=C(N[C@@H]1N=C(c2ccccc2F)c2cccc3c2N(CC3)C1=O)c1cc2ccccc2[nH]1 [N-[(3R)-1-(2-Fluorophenyl)-4-oxo-3,4,6,7-tetrahydro[1,4]diazepino[6,7,1-hi]indol-3-yl]-1H-indole-2-carboxamide] | 5.69 µM |
| CCCCC[Si](OCC)(OCC)OCC [Triethoxypentylsilane] | 45.9 µM |
| COC(=O)Nc1nc2ccc([S+]([O-])c3ccccc3)cc2[nH]1 (stereo not shown) [Oxfendazole] | 12.2 µM |
